# Measurements reported in paper PMC8384837, “Expanding the binding specificity for RNA recognition by a PUF domain”.
# Columns and labels:
# Test in all cases: yeast three-hybrid, YBZ-1, SC-Leu-His + 0.5 mM 3-AT, 4 days
# Settings in all cases: tags: N-Gal4 AD-HA kept; label: inside an RPR1-promoter hybrid RNA with tandem MS2 sites; ssRNA
# PUM1 PUF domain R1-KCS = PUM1 PUF domain R1-KCS (Homo sapiens, UniProt Q14671 828-1176, S863K;R864C;Q867S)
# Summary of the method: (§1)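 A centromeric plasmid in strain YBZ-1 co-expressed Pumilio-1 PUF domain libraries, randomized at the three base-contacting residues of each repeat, with matching RNA elements; the strain carries a LexA–MS2 coat fusion and a HIS3 reporter. After four days on SC-Leu (input) or SC-Leu-His + 0.5 mM 3-AT (selection), the repeat regions were PCR-amplified and Illumina-sequenced. The interaction score is the log change in variant frequency from input to selection, using log2 and a pseudocount of 1 where absent.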
# PUM1 PUF domain R5-KER = PUM1 PUF domain R5-KER (Homo sapiens, UniProt Q14671 828-1176, C1007K;R1008E;Q1011R)
# PUM1 PUF domain R5-KER, sequence (Q14671 828-1176 C1007K/R1008E/Q1011R): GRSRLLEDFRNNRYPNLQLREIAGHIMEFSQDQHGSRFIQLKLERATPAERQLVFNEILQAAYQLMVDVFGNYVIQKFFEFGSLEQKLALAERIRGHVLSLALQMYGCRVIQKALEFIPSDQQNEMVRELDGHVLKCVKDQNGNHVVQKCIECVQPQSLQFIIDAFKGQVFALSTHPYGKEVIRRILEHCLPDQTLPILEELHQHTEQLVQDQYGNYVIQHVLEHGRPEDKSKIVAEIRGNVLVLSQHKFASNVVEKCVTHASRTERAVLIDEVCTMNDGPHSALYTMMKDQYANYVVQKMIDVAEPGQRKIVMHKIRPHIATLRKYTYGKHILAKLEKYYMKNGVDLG
# Summary of the method: as §1
# PUM1 PUF domain R7-RRW = PUM1 PUF domain R7-RRW (Homo sapiens, UniProt Q14671 828-1176, S1079R;N1080R;E1083W)
# PUM1 PUF domain R7-RRW, sequence (Q14671 828-1176 S1079R/N1080R/E1083W): as the sequence (Q14671 828-1176 C1007K/R1008E/Q1011R) above, with K180C, E181R, R184Q, S252R, N253R, E256W counted along it
# Summary of the method: as §1
# PUM1 PUF domain R2-EWD = PUM1 PUF domain R2-EWD (Homo sapiens, UniProt Q14671 828-1176, N899E;Y900W;Q903D)
# PUM1 PUF domain R2-EWD, sequence (Q14671 828-1176 N899E/Y900W/Q903D): as the sequence (Q14671 828-1176 C1007K/R1008E/Q1011R) above, with N72E, Y73W, Q76D, K180C, E181R, R184Q counted along it
# Summary of the method: as §1
# PUM1 PUF domain R3-RRT = PUM1 PUF domain R3-RRT (Homo sapiens, UniProt Q14671 828-1176, C935R;Q939T)
# PUM1 PUF domain R3-RRT, sequence (Q14671 828-1176 C935R/Q939T): as the sequence (Q14671 828-1176 C1007K/R1008E/Q1011R) above, with C108R, Q112T, K180C, E181R, R184Q counted along it
# Summary of the method: as §1
# PUM1 PUF domain R1-KCS, sequence (Q14671 828-1176 S863K/R864C/Q867S): as the sequence (Q14671 828-1176 C1007K/R1008E/Q1011R) above, with S36K, R37C, Q40S, K180C, E181R, R184Q counted along it
sequence,measurement,setting,value
GGCUAGAACUAGUGGAUCCCCCGGCGCCCGGCGGCUCGAGCCCGGGUAAGUGUAAAUCGUCUGCAUGCCGCCGGGCGCCAUGCCUGCAGGUCGACUCUAGAAAACAUG,binding signal,PUM1 PUF domain R1-KCS,4.55 log2 enrichment (interaction score)
GGCUAGAACUAGUGGAUCCCCCGGCGCCCGGCGGCUCGAGCCCGGGUAAGUGUAAAUUGUCUGCAUGCCGCCGGGCGCCAUGCCUGCAGGUCGACUCUAGAAAACAUG,binding signal,PUM1 PUF domain R1-KCS,4.89 log2 enrichment (interaction score)
GGCUAGAACUAGUGGAUCCCCCGGCGCCCGGCGGCUCGAGCCCGGGUAAGUGUCAAUAGUCUGCAUGCCGCCGGGCGCCAUGCCUGCAGGUCGACUCUAGAAAACAUG,binding signal,PUM1 PUF domain R5-KER,2.91 log2 enrichment (interaction score)
GGCUAGAACUAGUGGAUCCCCCGGCGCCCGGCGGCUCGAGCCCGGGUAAGUUUAAAUAGUCUGCAUGCCGCCGGGCGCCAUGCCUGCAGGUCGACUCUAGAAAACAUG,binding signal,PUM1 PUF domain R7-RRW,4.75 log2 enrichment (interaction score)
GGCUAGAACUAGUGGAUCCCCCGGCGCCCGGCGGCUCGAGCCCGGGUAAGUCUAAAUAGUCUGCAUGCCGCCGGGCGCCAUGCCUGCAGGUCGACUCUAGAAAACAUG,binding signal,PUM1 PUF domain R7-RRW,4.3 log2 enrichment (interaction score)
GGCUAGAACUAGUGGAUCCCCCGGCGCCCGGCGGCUCGAGCCCGGGUAAGUGUAAAGAGUCUGCAUGCCGCCGGGCGCCAUGCCUGCAGGUCGACUCUAGAAAACAUG,binding signal,PUM1 PUF domain R2-EWD,9.68 log2 enrichment (interaction score)
GGCUAGAACUAGUGGAUCCCCCGGCGCCCGGCGGCUCGAGCCCGGGUAAGUGUAAUUAGUCUGCAUGCCGCCGGGCGCCAUGCCUGCAGGUCGACUCUAGAAAACAUG,binding signal,PUM1 PUF domain R3-RRT,3.01 log2 enrichment (interaction score)
